Tests used:
[1] = biological target: Protein kinase C gamma type (Homo sapiens) (UniProt P05129); settings: at 1 µM;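 also: each value is an averaged percent inhibition of the enzyme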
[2] = biological target: T1, Protein kinase C iota type (Homo sapiens) (UniProt P41743); settings: at 0.1 µM
T1 sequence (whole entry): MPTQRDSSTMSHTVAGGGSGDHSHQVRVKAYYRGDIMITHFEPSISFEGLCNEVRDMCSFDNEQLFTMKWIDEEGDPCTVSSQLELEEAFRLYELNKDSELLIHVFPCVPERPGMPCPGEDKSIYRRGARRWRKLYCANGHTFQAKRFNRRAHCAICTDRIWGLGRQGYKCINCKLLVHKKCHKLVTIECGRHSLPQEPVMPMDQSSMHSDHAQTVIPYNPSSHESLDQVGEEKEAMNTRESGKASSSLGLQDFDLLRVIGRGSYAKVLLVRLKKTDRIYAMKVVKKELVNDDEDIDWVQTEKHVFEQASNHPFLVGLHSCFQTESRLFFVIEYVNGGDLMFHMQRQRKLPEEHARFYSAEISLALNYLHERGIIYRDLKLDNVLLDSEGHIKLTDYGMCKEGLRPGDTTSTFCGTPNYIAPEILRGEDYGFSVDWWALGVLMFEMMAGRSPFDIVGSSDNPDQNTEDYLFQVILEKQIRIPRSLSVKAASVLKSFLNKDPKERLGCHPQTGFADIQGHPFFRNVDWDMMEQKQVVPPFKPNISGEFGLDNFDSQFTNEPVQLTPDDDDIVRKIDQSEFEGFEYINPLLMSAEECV

[3] = biological target: T1, Protein kinase C iota type (Homo sapiens); settings: at 1 µM
[4] = biological target: Protein kinase C theta type (Homo sapiens) (UniProt Q04759); settings: at 0.1 µM
Chain of Protein kinase C theta type (Homo sapiens) (Q04759 whole entry, looked up): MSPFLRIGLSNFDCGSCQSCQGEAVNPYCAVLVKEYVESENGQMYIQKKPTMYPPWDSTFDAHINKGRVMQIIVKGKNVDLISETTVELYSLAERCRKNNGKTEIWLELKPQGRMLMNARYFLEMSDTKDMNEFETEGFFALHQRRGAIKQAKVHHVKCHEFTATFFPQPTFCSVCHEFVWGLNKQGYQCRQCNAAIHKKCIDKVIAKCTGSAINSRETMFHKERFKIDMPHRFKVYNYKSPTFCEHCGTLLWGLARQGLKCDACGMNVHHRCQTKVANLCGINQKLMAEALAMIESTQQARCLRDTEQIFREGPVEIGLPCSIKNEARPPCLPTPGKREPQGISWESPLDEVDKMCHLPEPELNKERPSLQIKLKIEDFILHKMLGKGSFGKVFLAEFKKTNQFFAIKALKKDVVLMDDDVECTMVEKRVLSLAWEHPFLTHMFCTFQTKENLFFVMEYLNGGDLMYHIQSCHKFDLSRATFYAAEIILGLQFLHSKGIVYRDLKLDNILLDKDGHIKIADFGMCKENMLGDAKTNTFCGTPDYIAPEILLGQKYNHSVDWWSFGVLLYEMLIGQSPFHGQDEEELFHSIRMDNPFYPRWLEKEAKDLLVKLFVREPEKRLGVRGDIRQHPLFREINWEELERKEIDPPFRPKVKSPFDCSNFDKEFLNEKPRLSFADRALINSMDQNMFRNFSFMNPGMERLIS

[5] = biological target: Protein kinase C theta type (Homo sapiens) (UniProt Q04759); settings: at 1 µM
[6] = biological target: Protein kinase C beta type (Homo sapiens) (UniProt P05771); settings: at 0.1 µM
Chain of Protein kinase C beta type (Homo sapiens) (P05771 2-671 limits assumed): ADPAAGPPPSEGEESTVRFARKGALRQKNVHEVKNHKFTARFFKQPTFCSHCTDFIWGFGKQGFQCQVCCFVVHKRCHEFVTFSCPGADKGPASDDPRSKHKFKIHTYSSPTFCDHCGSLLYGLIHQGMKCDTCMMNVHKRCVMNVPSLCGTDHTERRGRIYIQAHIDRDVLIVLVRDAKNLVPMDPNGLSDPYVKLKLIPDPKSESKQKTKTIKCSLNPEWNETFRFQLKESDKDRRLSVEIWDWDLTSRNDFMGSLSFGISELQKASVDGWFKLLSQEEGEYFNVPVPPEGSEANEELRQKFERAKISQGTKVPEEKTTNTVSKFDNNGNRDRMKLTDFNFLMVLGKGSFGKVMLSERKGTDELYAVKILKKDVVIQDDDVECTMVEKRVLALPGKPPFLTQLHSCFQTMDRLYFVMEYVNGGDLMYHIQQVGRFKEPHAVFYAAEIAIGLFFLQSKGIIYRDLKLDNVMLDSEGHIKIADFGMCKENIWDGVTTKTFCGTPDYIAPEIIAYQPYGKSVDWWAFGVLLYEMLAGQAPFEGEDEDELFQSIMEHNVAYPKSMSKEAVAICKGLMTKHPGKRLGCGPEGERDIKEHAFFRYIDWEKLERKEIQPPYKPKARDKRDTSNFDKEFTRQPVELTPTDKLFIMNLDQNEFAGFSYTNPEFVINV

[7] = biological target: Protein kinase C beta type (Homo sapiens) (UniProt P05771); settings: at 1 µM
[8] = biological target: T2, Serine/threonine-protein kinase D1 (Homo sapiens) (UniProt Q15139); settings: at 0.1 µM
T2 sequence (whole entry): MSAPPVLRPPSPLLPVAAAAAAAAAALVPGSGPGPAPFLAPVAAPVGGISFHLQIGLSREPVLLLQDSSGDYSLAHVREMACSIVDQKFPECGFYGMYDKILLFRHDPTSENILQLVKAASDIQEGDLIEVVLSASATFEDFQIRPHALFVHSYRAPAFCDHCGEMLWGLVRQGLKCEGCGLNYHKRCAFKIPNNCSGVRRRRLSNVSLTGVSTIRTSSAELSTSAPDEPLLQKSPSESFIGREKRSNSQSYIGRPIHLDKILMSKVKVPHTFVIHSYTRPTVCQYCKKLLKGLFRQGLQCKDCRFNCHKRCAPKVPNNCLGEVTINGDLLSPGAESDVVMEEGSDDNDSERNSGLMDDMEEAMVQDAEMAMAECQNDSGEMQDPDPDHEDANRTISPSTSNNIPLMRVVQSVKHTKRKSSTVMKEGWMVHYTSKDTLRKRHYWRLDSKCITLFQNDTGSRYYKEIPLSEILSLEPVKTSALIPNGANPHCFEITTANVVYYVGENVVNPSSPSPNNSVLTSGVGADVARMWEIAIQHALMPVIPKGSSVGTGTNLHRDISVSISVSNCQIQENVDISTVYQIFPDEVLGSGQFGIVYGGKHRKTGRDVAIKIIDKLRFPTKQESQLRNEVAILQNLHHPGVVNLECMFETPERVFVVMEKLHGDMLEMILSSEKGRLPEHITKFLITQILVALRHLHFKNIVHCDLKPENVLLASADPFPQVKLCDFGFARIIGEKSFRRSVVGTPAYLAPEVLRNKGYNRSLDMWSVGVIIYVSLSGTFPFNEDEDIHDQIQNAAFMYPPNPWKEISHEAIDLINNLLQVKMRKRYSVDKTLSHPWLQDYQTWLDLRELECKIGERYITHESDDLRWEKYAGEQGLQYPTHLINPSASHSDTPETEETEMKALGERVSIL

[9] = biological target: T2, Serine/threonine-protein kinase D1 (Homo sapiens); settings: at 1 µM
[10] = biological target: T3, Serine/threonine-protein kinase D2 (Homo sapiens) (UniProt Q9BZL6); settings: at 0.1 µM
T3 sequence (whole entry): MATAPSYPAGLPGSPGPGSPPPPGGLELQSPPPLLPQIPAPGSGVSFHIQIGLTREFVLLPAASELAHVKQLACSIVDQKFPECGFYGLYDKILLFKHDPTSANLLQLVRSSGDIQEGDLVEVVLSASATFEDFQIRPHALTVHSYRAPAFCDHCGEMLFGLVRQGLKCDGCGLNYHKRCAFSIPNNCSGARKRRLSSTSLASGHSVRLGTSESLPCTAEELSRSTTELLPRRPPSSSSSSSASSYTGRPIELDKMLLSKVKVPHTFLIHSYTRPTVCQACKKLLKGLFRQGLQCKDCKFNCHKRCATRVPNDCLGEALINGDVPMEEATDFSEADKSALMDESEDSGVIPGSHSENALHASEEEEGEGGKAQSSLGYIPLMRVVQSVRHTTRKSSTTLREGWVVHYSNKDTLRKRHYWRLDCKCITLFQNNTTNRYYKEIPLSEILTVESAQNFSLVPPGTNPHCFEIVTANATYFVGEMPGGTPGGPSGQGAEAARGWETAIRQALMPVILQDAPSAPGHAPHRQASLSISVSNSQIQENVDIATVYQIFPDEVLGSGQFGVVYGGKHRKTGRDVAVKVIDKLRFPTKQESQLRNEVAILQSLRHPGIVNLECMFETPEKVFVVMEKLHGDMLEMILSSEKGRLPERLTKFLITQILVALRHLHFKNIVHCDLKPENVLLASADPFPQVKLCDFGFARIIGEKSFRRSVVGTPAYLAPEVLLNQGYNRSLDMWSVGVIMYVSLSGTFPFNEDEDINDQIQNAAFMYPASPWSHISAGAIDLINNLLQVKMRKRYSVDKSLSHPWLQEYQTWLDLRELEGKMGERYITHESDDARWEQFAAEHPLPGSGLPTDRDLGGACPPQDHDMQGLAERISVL

[11] = biological target: T3, Serine/threonine-protein kinase D2 (Homo sapiens); settings: at 1 µM
[12] = biological target: T4, Serine/threonine-protein kinase D3 (Homo sapiens) (UniProt O94806); settings: at 0.1 µM
T4 sequence (whole entry): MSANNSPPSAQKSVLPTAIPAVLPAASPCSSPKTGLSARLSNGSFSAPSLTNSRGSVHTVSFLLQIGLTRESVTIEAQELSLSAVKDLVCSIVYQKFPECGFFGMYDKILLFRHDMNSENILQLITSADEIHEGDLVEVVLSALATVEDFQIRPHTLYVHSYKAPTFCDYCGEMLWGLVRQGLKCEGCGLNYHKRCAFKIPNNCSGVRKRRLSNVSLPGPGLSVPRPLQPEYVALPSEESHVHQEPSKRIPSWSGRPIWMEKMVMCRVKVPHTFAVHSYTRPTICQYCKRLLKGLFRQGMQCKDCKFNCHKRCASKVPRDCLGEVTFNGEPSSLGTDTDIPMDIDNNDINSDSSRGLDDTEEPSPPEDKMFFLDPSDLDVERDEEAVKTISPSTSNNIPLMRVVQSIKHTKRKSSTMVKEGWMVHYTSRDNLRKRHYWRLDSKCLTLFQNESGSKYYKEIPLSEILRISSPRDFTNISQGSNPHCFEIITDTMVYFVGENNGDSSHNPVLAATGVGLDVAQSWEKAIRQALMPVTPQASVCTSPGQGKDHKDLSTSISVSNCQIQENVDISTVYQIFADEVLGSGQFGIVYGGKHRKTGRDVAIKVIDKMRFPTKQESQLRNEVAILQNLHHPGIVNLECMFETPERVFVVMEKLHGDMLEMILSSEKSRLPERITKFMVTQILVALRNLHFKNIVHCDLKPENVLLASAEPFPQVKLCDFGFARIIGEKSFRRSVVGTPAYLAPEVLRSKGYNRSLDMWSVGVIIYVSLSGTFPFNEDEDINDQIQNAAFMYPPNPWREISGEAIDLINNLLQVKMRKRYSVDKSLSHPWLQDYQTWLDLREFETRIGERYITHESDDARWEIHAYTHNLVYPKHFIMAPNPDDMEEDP

[13] = biological target: T4, Serine/threonine-protein kinase D3 (Homo sapiens); settings: at 1 µM
[14] = biological target: T5, cGMP-dependent protein kinase 1 (Homo sapiens) (UniProt Q13976); settings: at 0.1 µM
T5 sequence (whole entry): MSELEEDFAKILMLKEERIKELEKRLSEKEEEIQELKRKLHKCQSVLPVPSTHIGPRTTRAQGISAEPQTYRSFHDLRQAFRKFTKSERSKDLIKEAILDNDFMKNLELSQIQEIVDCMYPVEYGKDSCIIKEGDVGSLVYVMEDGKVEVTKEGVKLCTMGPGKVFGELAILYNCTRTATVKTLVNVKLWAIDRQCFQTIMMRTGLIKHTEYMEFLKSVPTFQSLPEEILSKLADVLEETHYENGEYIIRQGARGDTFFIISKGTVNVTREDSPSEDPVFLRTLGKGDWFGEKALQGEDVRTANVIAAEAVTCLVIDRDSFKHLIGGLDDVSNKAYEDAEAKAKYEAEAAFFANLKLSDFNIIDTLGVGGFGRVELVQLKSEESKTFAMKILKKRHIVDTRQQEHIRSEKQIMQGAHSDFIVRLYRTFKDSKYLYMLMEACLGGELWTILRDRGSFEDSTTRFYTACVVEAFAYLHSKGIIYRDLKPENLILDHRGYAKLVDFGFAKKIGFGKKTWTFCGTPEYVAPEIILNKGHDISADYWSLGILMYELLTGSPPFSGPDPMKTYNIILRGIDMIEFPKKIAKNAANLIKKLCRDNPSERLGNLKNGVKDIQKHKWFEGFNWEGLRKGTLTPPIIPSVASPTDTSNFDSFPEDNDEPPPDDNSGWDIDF

[15] = biological target: T5, cGMP-dependent protein kinase 1 (Homo sapiens); settings: at 1 µM
[16] = biological target: T6, cGMP-dependent protein kinase 2 (Homo sapiens) (UniProt Q13237); settings: at 0.1 µM
T6 sequence (whole entry): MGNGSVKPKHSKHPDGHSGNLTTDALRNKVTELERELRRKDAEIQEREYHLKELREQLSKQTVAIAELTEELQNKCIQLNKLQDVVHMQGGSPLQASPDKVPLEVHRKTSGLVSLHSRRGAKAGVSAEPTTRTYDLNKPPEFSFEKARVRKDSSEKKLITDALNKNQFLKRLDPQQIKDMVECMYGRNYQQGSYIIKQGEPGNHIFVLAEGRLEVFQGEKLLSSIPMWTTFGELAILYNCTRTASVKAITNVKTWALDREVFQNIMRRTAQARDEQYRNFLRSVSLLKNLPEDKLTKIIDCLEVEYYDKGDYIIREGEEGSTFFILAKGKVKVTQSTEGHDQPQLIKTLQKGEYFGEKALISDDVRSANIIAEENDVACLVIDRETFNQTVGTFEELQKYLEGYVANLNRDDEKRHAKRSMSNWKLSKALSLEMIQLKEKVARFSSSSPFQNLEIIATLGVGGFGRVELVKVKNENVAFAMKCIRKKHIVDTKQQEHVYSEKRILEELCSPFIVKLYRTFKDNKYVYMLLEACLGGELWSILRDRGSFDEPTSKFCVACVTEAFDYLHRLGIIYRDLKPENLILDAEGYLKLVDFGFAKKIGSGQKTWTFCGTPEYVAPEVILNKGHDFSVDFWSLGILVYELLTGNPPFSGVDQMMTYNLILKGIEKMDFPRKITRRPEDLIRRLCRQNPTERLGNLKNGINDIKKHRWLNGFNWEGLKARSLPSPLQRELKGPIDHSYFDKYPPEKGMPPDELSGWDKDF

[17] = biological target: T6, cGMP-dependent protein kinase 2 (Homo sapiens); settings: at 1 µM
[18] = biological target: T7, cAMP-dependent protein kinase catalytic subunit PRKX (Homo sapiens) (UniProt P51817); settings: at 0.1 µM
T7 sequence (whole entry): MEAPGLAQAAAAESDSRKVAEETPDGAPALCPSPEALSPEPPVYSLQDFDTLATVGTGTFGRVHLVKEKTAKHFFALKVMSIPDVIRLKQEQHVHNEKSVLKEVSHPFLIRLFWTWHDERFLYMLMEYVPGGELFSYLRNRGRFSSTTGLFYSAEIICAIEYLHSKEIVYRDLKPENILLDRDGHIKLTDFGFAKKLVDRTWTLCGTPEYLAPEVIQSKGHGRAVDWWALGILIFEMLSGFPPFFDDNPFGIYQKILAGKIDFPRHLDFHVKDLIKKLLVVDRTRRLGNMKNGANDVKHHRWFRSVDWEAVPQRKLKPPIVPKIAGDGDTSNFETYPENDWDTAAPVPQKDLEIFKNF

[19] = biological target: T7, cAMP-dependent protein kinase catalytic subunit PRKX (Homo sapiens); settings: at 1 µM
[20] = biological target: Rho-associated protein kinase 1 (Homo sapiens) (UniProt Q13464); settings: at 0.1 µM;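 also: values are mean percent inhibition of ROCK1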
Chain of Rho-associated protein kinase 1 (Homo sapiens) (Q13464 2-1354 limits assumed): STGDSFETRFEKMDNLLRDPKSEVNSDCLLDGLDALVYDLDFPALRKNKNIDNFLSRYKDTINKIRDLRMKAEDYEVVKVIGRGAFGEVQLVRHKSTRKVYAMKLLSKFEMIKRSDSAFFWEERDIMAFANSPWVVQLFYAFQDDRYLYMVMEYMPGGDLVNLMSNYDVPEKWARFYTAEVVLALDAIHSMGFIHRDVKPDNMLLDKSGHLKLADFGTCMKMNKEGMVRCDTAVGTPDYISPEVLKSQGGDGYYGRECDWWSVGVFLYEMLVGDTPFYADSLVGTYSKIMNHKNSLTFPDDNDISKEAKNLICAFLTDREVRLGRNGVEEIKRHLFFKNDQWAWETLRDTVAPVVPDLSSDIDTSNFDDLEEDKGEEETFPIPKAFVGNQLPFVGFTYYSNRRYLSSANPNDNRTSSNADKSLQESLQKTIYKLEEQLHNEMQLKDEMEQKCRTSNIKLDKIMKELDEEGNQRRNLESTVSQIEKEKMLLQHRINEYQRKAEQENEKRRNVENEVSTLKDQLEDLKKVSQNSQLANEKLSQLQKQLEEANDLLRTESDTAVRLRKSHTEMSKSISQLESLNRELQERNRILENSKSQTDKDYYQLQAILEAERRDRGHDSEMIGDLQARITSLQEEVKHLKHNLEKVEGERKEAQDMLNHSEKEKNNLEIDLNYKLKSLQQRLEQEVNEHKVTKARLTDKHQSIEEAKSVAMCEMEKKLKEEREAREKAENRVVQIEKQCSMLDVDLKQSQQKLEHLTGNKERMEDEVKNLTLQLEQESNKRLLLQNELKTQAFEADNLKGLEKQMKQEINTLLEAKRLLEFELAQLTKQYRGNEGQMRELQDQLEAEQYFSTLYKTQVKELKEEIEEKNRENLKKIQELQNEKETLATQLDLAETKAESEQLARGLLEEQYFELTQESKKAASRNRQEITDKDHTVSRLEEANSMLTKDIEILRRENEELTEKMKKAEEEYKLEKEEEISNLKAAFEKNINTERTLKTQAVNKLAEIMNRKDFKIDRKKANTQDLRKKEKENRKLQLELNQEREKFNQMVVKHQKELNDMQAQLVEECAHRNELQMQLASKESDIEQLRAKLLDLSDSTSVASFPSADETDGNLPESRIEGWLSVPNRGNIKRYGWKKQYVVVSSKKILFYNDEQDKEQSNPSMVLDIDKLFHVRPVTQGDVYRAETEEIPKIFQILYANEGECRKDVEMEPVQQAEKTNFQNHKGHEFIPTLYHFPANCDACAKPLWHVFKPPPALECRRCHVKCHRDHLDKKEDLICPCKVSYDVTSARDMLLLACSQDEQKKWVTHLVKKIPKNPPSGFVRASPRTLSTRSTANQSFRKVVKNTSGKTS

SMILES	inhibition [1] [%]	inhibition [2] [%]	inhibition [3] [%]	inhibition [4] [%]	inhibition [5] [%]	inhibition [6] [%]	inhibition [7] [%]	inhibition [8] [%]	inhibition [9] [%]	inhibition [10] [%]	inhibition [11] [%]	inhibition [12] [%]	inhibition [13] [%]	inhibition [14] [%]	inhibition [15] [%]	inhibition [16] [%]	inhibition [17] [%]	inhibition [18] [%]	inhibition [19] [%]	inhibition [20] [%]
COC(=O)c1cncc(/C=C/c2c(C)cc(O)cc2C)c1	3.93	2.79	0.49	2.55	3.44	-1.36	2.82	3.37	5	3.87	4	4.31	3.64	3.3	2.75	1.54	2.4	1.78	3.76	0.77
Oc1cccc(-c2nc(-c3ccccc3)[nH]c2-c2ccncc2)c1	5.82	1.08	0.18	2.11	3.65	0.99	7.1	3.05	5.51	3.64	7.13	2.71	4.25	2.56	5.69	1.58	6.36	2.36	2.93	0.52
ON=C1CCc2cc(-c3nc(C4CCNCC4)[nH]c3-c3ccncc3)ccc21	-1.84	-0.01	4.71	-0.55	1.23	0.45	7.96	0.36	5.6	1.54	9.97	1.39	8.68	-0.33	1.76	0.54	2.55	-0.73	-2.69	0.17

From ChEMBL document CHEMBL1961873, “Compounds: GSK PKIS; Assays: Nanosyn kinase panel” (2012)
